# Compound activity deposited in PubChem BioAssay by National Center for Advancing Translational Sciences (NCATS).
# Hits are enriched below; roughly 9.3% of the tested compounds scored in any of these assays.
# Vaccinia Venus – vaccinia inhibition (Venus reporter); Potency, µM (series often up to 36.5 µM), for inactives: at the top dose activity change, negative = inhibition, actives largely listed as inhibitors; 330,000 compounds, 0.46% hits; Vaccinia virus Venus reporter expression, fluorescence; calls by dose curve; tested in A549 cells; also: potency is read from the fitted curve at half-maximal effect; nearly all actives have a fitted effect of over 30% in size
# HCMV inh – human cytomegalovirus inhibition. HFF cells, HCMV-luciferase reporter, 72 h; stronger effect = lower value. activity change, negative = inhibition, % at 57.5 µM. 410,000 compounds, 4.5% hits. AID 1259415; in the data active = activity change below about -60%; inconclusive = no clear call, values can overlap the other calls; inactive = above about -39%
#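 HFF cells seeded 16 h at 37C, treated with compounds, infected with luciferase-reporter HCMV at MOI 1 PFU/cell; luciferase read at 72 h post infection, normalized to buffer-only and Salinomycin controls.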
# FMDV inh – antivirals against foot and mouth disease virus. FMDV antiviral cell-based qHTS. Potency, µM (top dose mostly 57.9 µM), for the others: at the highest dose activity change, negative = inhibition, hits mostly inhibitors. 410,000 compounds, 1.2% hits. AID 1159524; calls by dose curve; tested in HEK293T cells; also: read-out not given here; potency is read from the fitted curve at half-maximal effect; nearly all actives have a fitted effect of over 45% in size
# Sm TGR block – inhibitors of Schistosoma mansoni thioredoxin glutathione reductase. purified TGR, DTNB reduction, TNB absorbance 405 nm. Potency, µM (titrated, usually from 114 µM), for inactives: top-dose activity change, negative = inhibition, usual class: inhibitors. 360,000 compounds, 3% hits; also: potency is read from the fitted curve at half-maximal effect; nearly all actives have a fitted effect of over 60% in size
#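 Kinetic colorimetric format: TGR-catalysed, NADPH-driven DTNB reduction monitored via TNB absorbance. Enzyme dispensed at 20 nM; compound exposure 15 min at room temperature before reaction start.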
# HCV inh – blocks hepatitis C virus; Huh7.5.1 HCVcc-Cre infection, luciferase reporter, 44 h; Potency, µM (highest dose often 41.8 µM), without a hit: at the top dose activity change, negative = inhibition, actives largely listed as inhibitors; 340,000 compounds, 3.4% hits; also: potency is read from the fitted curve at half-maximal effect
#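 Infectious HCV cell culture screen: compound-treated cells (1,000/well, pre-plated 4 h) are infected with HCVcc-Cre at roughly 0.5 moi and grown 44 h. Infection is quantified by luciferase signal after 15 min substrate incubation at room temperature.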
# VACV mCherry inh – vaccinia inhibition (mCherry reporter); Vaccinia virus mCherry reporter infection, fluorescence; 310,000 compounds, 0.63% hits; AID 720579; Potency, µM (titrated, usually from 36.5 µM), for inactives: at the highest dose activity change, negative = inhibition, usual class: inhibitors; calls by dose curve; tested in A549 cells; also: potency is read from the fitted curve at half-maximal effect; nearly all actives have a fitted effect of over 35% in size
# Starred values were filed as active, the others as inactive; i = inactive; ? = inconclusive; · = not tested or not shown; [ ] = dose if it differs, or a comment. Unless noted, calls follow the shape of the dose curve; as a rule, active = well fitted curve in the direction sought with a large enough effect; inconclusive = small, poorly fitted or top-dose-only effect, or another doubt; inactive = no such curve, though single readings can be large; an effect the other way counts as inactive or inconclusive. % is scaled to controls: 0 for no effect and ±100 for the full control effect.
SMILES,Vaccinia Venus,HCMV inh,FMDV inh,Sm TGR block,HCV inh,VACV mCherry inh
O=C(CCCSc1nc2ccccc2[nH]1)N1CCN(c2ccc([N+](=O)[O-])cc2)CC1,-20%,-27,18µM*,-14%,1%,i
CCOC(=O)c1c(Nc2ccccc2)nnc(-c2ccccc2)c1-c1ccccc1,-12%,-8,?,4%,·,-11%
CCOc1ccccc1C1C(C(N)=O)=C(C)Nc2nc(-c3ccc(OC)cc3)nn21 (centres undefined),2%,10,-4%,-30%,2%,-10%
Cc1nc2cc(-c3ccc(Cl)cc3)nn2c(NCCN(C)C)c1C,-20%,30,13%,·,18µM*,?
COc1ccc(CNC(=O)CN2CCN(c3cccc(C)c3C)CC2)cc1,-5%,16,-23%,-23%,3.2µM*,-3%
COC(=O)[C@@]1(Cc2ccc(F)cc2)[C@H]2c3cc(C(=O)N(C)C)n(CC4CC4)c3C[C@H]2CN1C(=O)c1ccccc1,-17%,12,-19%,·,·,-7%
COc1cc([N+](=O)[O-])c2nc(C)ccc2c1[N+](=O)[O-],-21%,-3,-20%,·,6.3µM*,-8%
COC(=O)c1cc2sccc2n1Cc1ccccc1,0%,-13,0%,-6%,·,-7%
COc1ccc2[nH]c3c(c2c1)CCN1C(=O)C(CC(=O)NCC24CC5CC(CC(C5)C2)C4)C[C@H](C(=O)N2CCCCC2)[C@@]31C (some centres undefined),?,-32,0%,·,25µM*,?
Cc1cc(-c2n[nH]c(=S)n2/N=C/c2sccc2C)n[nH]1,-12%,22,-9%,-16%,26%,i
O=C(Nc1ccccc1)N1CCN(c2ccc(C(F)(F)F)cn2)CC1,·,-35,?,-2%,?,·
N=c1sccn1Cc1ccc(Cl)cc1Cl,3%,-9,-17%,-6%,?,-13%
O=C(CCOc1ccccc1)Nc1ccnn1C1CCN(Cc2ccc(O)cc2)CC1,?,-16,-10%,40µM*,-1%,-29%
Cc1ccc(NC(=O)Cn2nc3c(cc2=O)CCCC3)cc1Cl,-7%,-8,-11%,1%,·,-9%
Cc1ccc(S(=O)(=O)Nc2c(C)n(C)n(-c3ccccc3)c2=O)c(C)c1,4%,3,1%,-5%,10%,-11%
Cn1nccc1C(=O)NCc1ccc2c(c1)CCN2C(=O)c1ccc(Cl)cc1,-13%,-15,1%,0%,·,-12%
O=C(O)c1nccnc1C(=O)Nc1ccc(Cl)cn1,-16%,-7,-4%,4%,17%,-2%
O=c1c(-c2ccccc2)c1-c1ccccc1,·,·,·,3.5µM*,·,·
Cc1ccc(NC(=O)CNC(=O)N2CC(=O)Nc3ccccc32)cc1F,·,?,-20%,2%,6%,·
NCCCN1CCN(c2ccccc2)CC1,-5%,?,-9%,-9%,?,-12%
O=C(NCCc1ccccc1Cl)c1ccc(Cn2c(=O)c3cccn3c3cccnc32)cc1,?,-84*,-10%,0%,·,?
O=C(CCN1C(=O)/C(=C/c2cccc(Br)c2)SC1=S)Nc1cccnc1,?,-1,3%,1%,-15%,?
O=C(NC(=S)NNS(=O)(=O)c1ccccc1)c1ccc([N+](=O)[O-])cc1,-2%,-21,0%,20µM*,3%,-11%
CCCCC(CC)CNC(=O)c1ccc2c(=O)n(CCOC)c(=O)[nH]c2c1 (centres undefined),12%,?,?,-6%,·,1%
COc1ccc(OC)c(N2C(=O)NC(=O)/C(=C/c3ccc([N+](=O)[O-])s3)C2=O)c1,34%,3,-20%,4µM*,12%,20%
SMILES,Vaccinia Venus,HCMV inh,FMDV inh,Sm TGR block,HCV inh,VACV mCherry inh
COc1cc(OC)cc(-c2nnc(NC(=O)CCS(=O)(=O)c3ccc(C)cc3)o2)c1,?,-8,-15%,?,-1%,7.9µM*
CCOCCCNC(=O)c1ccc(-c2nc(CS(=O)(=O)c3ccccc3)c(C)o2)cc1,-21%,-14,?,?,·,i
CC(C)(C)c1ccc(C(=O)NCCC(=O)Nc2cc(Cl)ccc2N2CCOCC2)cc1,·,0,4%,-3%,11µM*,·
O=C(NCCN1CCN(c2ccccc2)CC1)Nc1cccc(Br)c1,-18%,5,-18%,7%,14µM*,-22%
COc1ccc(CCNC(=O)[C@H](C)N2C(=O)N3CCc4c([nH]c5ccccc45)[C@@]3(C)C2=O)cc1OC,-19%,-29,?,13%,1µM*,-7%
Cc1ccccc1C(=O)Oc1cccc(Nc2ncnc3ccccc23)c1,?,128,16µM*,·,?,?
C[C@]12CC[C@H](O)C[C@H]1CCC1C2CC[C@]2(C)[C@@H](c3ccc(=O)oc3)C[C@H]3O[C@]132 (some centres undefined),1.1µM*,·,·,·,·,1.3µM*
O=C(NCCN1CCN(Cc2ccc([N+](=O)[O-])cc2)CC1)C(=O)Nc1ccccc1,-12%,38,·,4%,19%,i
CN1CCN(CC(O)Cn2c3ccccc3c3ccccc32)CC1 (centres undefined),·,-30,-8%,-9%,?,·
O=C(CCl)N=c1sccn1Cc1ccc(Cl)cc1Cl,-14%,-99*,?,13µM*,0.56µM*,i
CC(=O)NC1CC2CCCC(C1)N2C(=O)Nc1ccccc1C (centres undefined),·,-37,-9%,·,26%,·
NS(=O)(=O)c1cccc(NC(=O)C2CC(=O)N(Cc3ccco3)C2)c1 (centres undefined),-4%,36,-8%,50µM*,-2%,i
CCCCC[C@H](O)CC[C@H]1[C@H](O)CC(=O)[C@@H]1CCCCCCC(=O)O,-5%[3.33 µM],·,-7%[6.7 µM],·,·,-11%[3.33 µM]
CC(C(=O)NCCc1ccc(Cl)cc1)n1c(=O)c2cccn2c2cccnc21 (centres undefined),·,0,-27%,-2%,11µM*,·
CC(=O)O[C@H]1[C@H]2O[C@]23[C@@H]2CC[C@]4(O)C[C@@H](O)CC[C@]4(C)C2CC[C@]3(C)[C@H]1c1ccc(=O)oc1 (some centres undefined),0.032µM*,·,?,-9%,3.2µM*,32µM*
Cc1sc2nc3ccc(NCc4ccco4)nn3c(=O)c2c1C,-29%,23,-18%,35µM*,-13%,·
O=C(CN1CCN(S(=O)(=O)N2CCOCC2)CC1)Nc1cc(Cl)ccc1Cl,0%,-2,28µM*,-2%,?,10%
CCOC(=O)C(NS(=O)(=O)c1ccccc1)(C(F)(F)F)P(=O)(OCC(C)C)OCC(C)C (centres undefined),?,4,-25%,18µM*,-16%,-5%[1.46 µM]
O=C(CN1CCN(C(=O)CNC(=O)c2ccc(-c3ccccc3)cc2)CC1)Nc1ccccc1Cl,?,?,28µM*,·,·,?
CCOC(=O)CC(NC(=O)c1cc2c(=O)n3cccc(C)c3nc2s1)c1ccc(OCC(C)C)c(OC)c1 (centres undefined),0%,24,-4%,-6%,·,4%
CCOc1ccc(C(=O)OC(C)CN2CCN(C)CC2)cc1 (centres undefined),-6%,75,11%,-2%,1.8µM*,-2%
Cc1ccc(NC(CC(=O)c2ccccc2)c2ccc(F)cc2)cc1 (centres undefined),·,-26,17%,0%,8%,·
